From PubChem BioAssay AID1209 (Sanford-Burnham Center for Chemical Genomics, 2008) come the findings set out here.

About 810 (0.43%) of roughly 190,000 compounds were called active. The list comes from a sample in which actives are over-represented; it also holds similar structures and randomly drawn compounds. A number with no mark means an inactive call. Cut-off read from the data, not from the text of the source: active = inhibition above about 50%; inactive = the rest.

The target of this experiment is Mannose-6-phosphate isomerase (Homo sapiens) (UniProt P34949). Kind of experiment: MPI enzyme activity inhibition – biochemical, fluorescence intensity, coupled assay, primary screen (AID 1209).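 Note: plate controls were DMSO vehicle for no effect and wells lacking substrate for full effect.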 The note with it: purified PMI enzyme, at 20 µM, active compounds read high.
Sequence of Mannose-6-phosphate isomerase (Homo sapiens) (P34949 whole entry, looked up): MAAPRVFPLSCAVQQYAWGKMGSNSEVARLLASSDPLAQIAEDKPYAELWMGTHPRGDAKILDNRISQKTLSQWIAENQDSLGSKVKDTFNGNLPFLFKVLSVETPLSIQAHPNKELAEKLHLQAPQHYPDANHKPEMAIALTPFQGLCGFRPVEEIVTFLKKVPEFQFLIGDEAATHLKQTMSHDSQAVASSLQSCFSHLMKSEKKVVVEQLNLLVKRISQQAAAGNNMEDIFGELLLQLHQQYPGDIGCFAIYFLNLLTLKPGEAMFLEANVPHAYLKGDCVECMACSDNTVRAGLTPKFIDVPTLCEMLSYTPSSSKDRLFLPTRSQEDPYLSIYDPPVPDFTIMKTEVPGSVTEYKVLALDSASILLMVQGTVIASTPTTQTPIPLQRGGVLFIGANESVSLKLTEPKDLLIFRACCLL
In general, inhibition refers to the change of the read-out against control, counted positive when it falls. In the case of `COc1ccc(-n2ncc3c(=O)n(Cc4c(F)cccc4Cl)cnc32)cc1`, the inhibition is 1.8%.
The same measure for `N#CCCn1cc(/C=N/NC(N)=S)c(-c2ccc(-c3ccccc3)cc2)n1`: 21.7%; for `Oc1ccc(-c2nc(-c3ccc(O)c(O)c3)cs2)cc1`: 54.3% (active).
The same measure for `NC(=O)C1=C[C@H](c2coc3ccccc3c2=O)C[C@H](OCc2ccc(CO)cc2)O1`: -2.4%.
Turning to `Cc1ccc(-n2c(N)c(C(=O)N3CCCCC3)sc2=S)cc1`, the inhibition was 22.6%.
The same measure for `CCC(=O)OCCNc1cc(Sc2nccn2C)c2nonc2c1[N+](=O)[O-]`: 20.4%; for `O=C(CSc1ccc(-c2ccccn2)nn1)c1ccccc1`: -14.4%.
The same measure for `Cc1cc([N+](=O)[O-])c(C)cc1-c1ccc(/C=N/NC(=O)c2cccnc2)o1`: 8.6%; for `CCCCCc1nc2c(=O)[nH]c3ccccc3c2o1`: 102% (active); for `CCCOC(=O)c1c(N)sc(C(=O)OCC)c1C`: 2.1%.
The same measure for `Cc1nc(-c2ccc(O)c(O)c2)cs1`: 47%.
Consider `FC(F)Oc1ccc(NC(=S)Nn2cnnc2)cc1`, for which the inhibition is 55.2% (active).
The same measure for `O=c1c(O)c(-c2ccc(O)cc2O)oc2cc(O)cc(O)c12`: -15.2%; for `S=c1[nH]nc(Cc2ccc(Br)cc2)n1/N=C/c1ccc(Cl)cc1`: 51.1% (active); for `O=C(CNS(=O)(=O)c1cccs1)Nc1ccc2c(c1)OCCO2`: 9.1%.
For `O=C(O)c1ccc(S(=O)(=O)N2CCCCCC2)cc1`, the inhibition is 2.4%.
Take `Cc1sc(NC(=S)NC(=O)c2ccco2)c(C(N)=O)c1C`: the inhibition was 50.4% (active).
As to `Cc1ccc(-c2nc3ncccc3o2)cc1NC(=O)COc1ccccc1`, the inhibition was 3.5%.
The same measure for `Cc1ccc(NC(=O)NC(=O)CN2C(=O)NC3(CCCCCCC3)C2=O)c(C)c1`: 9.5%; for `O=C(Nc1ccc2c(c1)OCCO2)c1ccc2ccccc2n1`: -3.6%.
The figure for `CC(=O)Nc1c(O)nc(SCC(=O)Nc2sc3c(c2C#N)CCCCCC3)[nH]c1=O` is 1.2%; for `Cc1cccc(N2C(=O)CC(SC(=Nc3ccccc3)Nc3ccccc3)C2=O)c1` (configuration not stated) it is 15.7%.
The figure for `O=C(NC(=S)Nc1cc(S(=O)(=O)N2CCOCC2)ccc1N1CCOCC1)c1ccco1` is 3.9%.
For `CC(=O)Nc1ccc(N/C(C)=C/C(=O)c2cccnc2)cc1`, the inhibition was -7.3%.
Regarding `O=c1[nH]c(-c2cccnc2)nc2ccccc12`, the inhibition was 7.1%.
The same measure for `O=[N+]([O-])c1cc(Cl)c(O)c2ncccc12`: 51.7% (active); for `NS(=O)(=O)c1ccc(CNC(=S)Nc2ccc(F)c(Cl)c2)cc1`: 17.2%; for `Cc1sc2nc(CSc3n[nH]c(N)n3)[nH]c(=O)c2c1C`: -10.2%.
Consider `CN(CCO)c1nc(N)c2c(N)nc3c(c2c1C#N)CC(=O)N3Cc1cccs1`, for which the inhibition is 13.6%.
The same measure for `COc1ccc(Cl)cc1-n1c(N)c(C(N)=O)sc1=S`: 22.6%; for `CN(C)c1cccc(C(=O)OCC(=O)Nc2nccs2)c1`: -1.5%; for `Fc1ccccc1NC(=S)Nc1cccc2cnccc12`: 33.9%.
`O=c1cc(O)c2sc(Nc3ccc(F)cc3)nc2[nH]1`: the inhibition was 69.8% (active).
The figure for `CC1=C/C(=N\OS(=O)(=O)c2ccccc2)C(C)=CC1=O` is 106% (active); for `O=C(NCc1ccc2c(c1)OCO2)c1cc(-c2ccccc2)on1` it is 15.7%; for `COc1cc(C)c(NC(c2ccccc2)c2ccccc2)cc1OC` it is 16.1%.
With `C[C@@H]1O[C@@H](Oc2c(-c3cc(O)c(O)c(O)c3)oc3cc(O)cc(O)c3c2=O)[C@H](O)[C@H](O)[C@H]1O`, the inhibition is 65.7% (active).
The figure for `CC(C)(CNS(C)(=O)=O)SCc1ccc(Cl)cc1` is -12.2%.
For the molecule `O=C(c1cc(Cl)ccc1[N+](=O)[O-])N1CCc2ccccc2C1`, the inhibition was 7.8%.
The figure for `COC(=O)c1c(-c2ccco2)csc1NC(=O)C1CC=CCC1C(=O)O` (configuration not stated) is 51.4% (active); for `CCOC(=O)c1c(C)oc2c1c(C=NC1CCS(=O)(=O)C1)c(O)c1ccccc12` (configuration not stated) it is 76.1% (active).
The figure for `COCc1[nH]nc2c1C(c1ccc(OC)c(OC)c1)C(C#N)=C(N)O2` (configuration not stated) is 2%.
The same measure for `NC1=NC(=Nc2ccc(Cl)cc2)c2ccccc21`: -3.6%; for `O=C(Nc1cccc(S(=O)(=O)Nc2ccc(Cl)cc2)c1)c1ccc(Cl)nc1`: 15.9%; for `CCOC(=O)N1CCN(c2nc(C)cc(C(F)(F)F)n2)CC1`: 15.5%.
As to `O=Cc1cn(CCC(=O)O)nc1-c1cccc(Br)c1`, the inhibition is -4.6%.
The same measure for `COc1ccc(-n2nc([N+](=O)[O-])c(=NCCc3ccccc3)n2O)cc1`: 10%.
The same measure for `CCC(C)CCCCNC1=NCCS1` (configuration not stated): -16.3%; for `Cc1cc2nn(-c3cccc4ccccc34)nc2cc1N`: 77.5% (active).
The figure for `COc1ccc(Cc2nnc(N)s2)cc1OC` is -1.6%.
Consider `Cc1cccc(NC(=O)CC2S/C(=N/c3nccs3)N(C)C2=O)c1` (configuration not stated), for which the inhibition was -1.9%.
The same measure for `O=C(NCc1cccnc1)c1ccc(COc2ccc3c(c2)CCC3)o1`: 11%.
The same measure for `N#CC1=C2SCN(Cc3ccco3)CN2C(=O)CC1c1ccccc1F` (configuration not stated): 43.7%.
As for `CC1CCN(c2ccc(NC(=O)Cc3ccccc3)cc2)CC1`, the inhibition was 13.5%.
The same measure for `Cc1cc(C(=O)N/N=C/c2ccc(O)c([N+](=O)[O-])c2)n[nH]1`: -7.3%.
The figure for `Cc1cccc(NC(=S)N(CCCN2CCOCC2)Cc2ccccn2)c1` is -1.4%; for `Cc1ccc(-c2nnc(-c3ccccc3)c(-c3ccccc3)n2)cc1` it is 8.3%.
